{"source": "PubChem BioAssay", "data": [{"assay": "probe aShh binding to arrayed compounds – biochemical, biotinylated probe, 635/667 nm fluorescence, primary screen (AID 1114);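 also: probe is biotin-labelled aShh protein from a stem cell growth factor screen; measures binding of labelled protein to compounds printed on the slide; score merges feature fluorescence at 667 nm with signal-to-noise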", "settings": "small-molecule microarray, higher = more signal", "values": [{"smiles": "COCCOC(=O)N1C(=O)[C@@]2(c3cc(C#CCC(C(=O)OC)C(=O)OC)ccc31)[C@H](C(=O)Nc1nc3ccccc3s1)[C@H]1C(=O)O[C@H](c3ccccc3)[C@H](c3ccccc3)N1[C@@H]2c1ccc(O)cc1", "composite z-score": -0.043}, {"smiles": "COc1ccc(C(O)C2C=CC3C(=O)N(c4ccccc4)C(=O)C3N2Nc2ccc([N+](=O)[O-])cc2)c2ccccc12", "note": "(stereo not given)", "composite z-score": 0.204}, {"smiles": "COc1ccc(C(=O)Nc2ccc3c(c2)[C@@]2(O[C@H](CCO)[C@@H]([Si](C)(C)c4ccc(OC)cc4)[C@@H]2C)C(=O)N3Cc2ccccc2)cc1", "composite z-score": -0.0782}, {"smiles": "[N-]=[N+]=Nc1ccccc1[C@@H]1OC(c2ccc(OCCCO)cc2)=N[C@]1(CCS(=O)(=O)c1ccccc1)C(=O)NCC(O)CO", "note": "(stereo not given in full)", "composite z-score": -0.0011}, {"smiles": "COC(=O)[C@@]1(Cc2ccccc2)[C@H]2c3cc(C(=O)N(C)C)n(Cc4ccc(S(C)(=O)=O)cc4)c3C[C@H]2CN1C(=O)c1ccccc1", "composite z-score": 0.954}]}, {"assay": "probe aNog binding to arrayed compounds – biochemical, biotinylated probe, 635/667 nm fluorescence, primary screen (AID 1115);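 also: probe is biotinylated aNog protein used at 0.15 µg/mL for 1 h at 4 C; z-score combines 667 nm fluorescence of each spot with its signal to noise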", "settings": "small-molecule microarray, higher = more signal", "values": [{"smiles": "O=C1O[C@H](Cc2ccccc2)[C@@H]2[C@H]3C=CCCC=C3CN2[C@H]1Cc1ccc(O)cc1", "composite z-score": 0.0222}, {"smiles": "CN1C(=O)[C@@H]2[C@@H](CC(COc3ccccc3)=C3[C@@H](CCc4ccccc4)OB(O)C[C@@H]32)C1=O", "composite z-score": -0.0172}, {"smiles": "CCOC(=O)C[C@H]1[C@H](OC(=O)Cc2ccc3c(c2)OCO3)[C@@H](NC(=O)Cc2ccc(OC)cc2)c2cc(OCCCO)ccc2N1C(=O)Cc1ccc(OC)cc1", "composite z-score": 0.118}, {"smiles": "CN(C)CCCNC(=O)[C@@]1(Cc2ccccc2I)c2ccccc2C(=O)N(C2CCCCC2)[C@H]1c1ccc(CO)cc1", "composite z-score": 0.0646}, {"smiles": "CCCCC(=C=CC[C@H](O)c1ccc(CO)o1)CCO", "composite z-score": 0.2}, {"smiles": "COC(=O)[C@@]1(Cc2ccc(F)cc2)[C@H]2c3cc(C(=O)N(C)C)n(C)c3C[C@H]2CN1C(=O)c1ccccc1", "composite z-score": 1.01}, {"smiles": "CC1CC/C=C\\[C@H]2OC34C=CCN(c5ccc(Cl)cc5)C(=O)[C@H]3N(CCCCCCO)C(=O)[C@]4(C)C2C(=O)O1", "note": "(stereo not given in full)", "composite z-score": 0.0112}, {"smiles": "O=C1C[C@]2(c3ccc([N+](=O)[O-])cc3)C(=O)N(C3CC3)c3cc(CO)ccc3[C@H]2N1C1CCCCC1", "composite z-score": -0.383}, {"smiles": "CCCC[C@H]1C[C@@H]1[C@@H]1N(C(C)=O)[C@H](c2cccc(OC)c2)CC12CC2", "composite z-score": -0.643}, {"smiles": "Cc1ccc(S[C@]2(C(=O)NCC(F)(F)F)CC(=O)N(Cc3ccccc3C(F)(F)F)[C@@H]2c2ccc(CO)cc2)cc1", "composite z-score": 0.526}, {"smiles": "Cc1ccc(S[C@]2(C(=O)NCCCN(C)C)CC(=O)N(C3Cc4ccccc4C3)[C@@H]2c2ccc(CO)cc2I)cc1", "composite z-score": -0.291}, {"smiles": "N#Cc1ccc(C(O)C2C=CC3C(=O)NC(=O)C3N2Nc2ccc(Cl)cc2Cl)cc1", "note": "(stereo not given)", "composite z-score": 0.732}, {"smiles": "O=C1O[C@@H](c2ccccc2)[C@@H](c2ccccc2)N2[C@@H](c3ccccc3OCCO)[C@]3(C(=O)Nc4ccc(C#CCCO)cc43)[C@@H](C(=O)NC[C@H](O)c3ccccc3)[C@H]12", "composite z-score": 2.45}, {"smiles": "COc1ccc([Si](C)(C)[C@@H]2[C@@H](CC(=O)N3Cc4ccccc4C[C@H]3CO)O[C@]3(C(=O)N(Cc4ccc(N5CCOC5=O)cc4)c4ccccc43)[C@H]2C)cc1", "composite z-score": -0.339}, {"smiles": "COc1ccccc1CN1C(=O)c2ccccc2[C@](Cc2ccccc2I)(C(=O)NCC(C)C)[C@@H]1c1ccc(CO)cc1", "composite z-score": 0.215}, {"smiles": "CC(C)(C)OC(=O)CC[C@@]1(C(=O)NCCN2CCOCC2)N=C(c2ccc(OCCCO)cc2)O[C@@H]1c1ccccc1CN=[N+]=[N-]", "composite z-score": -0.481}, {"smiles": "CC(C)=CCCC(C)=CC(O)C1C=CC2C(=O)NC(=O)C2N1Nc1ccccn1", "note": "(stereo not given)", "composite z-score": -0.0116}, {"smiles": "CC(C)N1C(=O)c2ccccc2[C@](C)(C(=O)NCC(F)(F)F)[C@@H]1c1ccc(CO)cc1", "composite z-score": 0.543}, {"smiles": "Cc1ccc(S[C@]2(C(=O)NCc3ccccc3)CC(=O)N(Cc3ccccc3C(F)(F)F)[C@@H]2c2ccc(CO)cc2)cc1", "composite z-score": 0.381}, {"smiles": "Cc1ccccc1C(O)C1C=CC2C(=O)N(c3ccccc3)C(=O)C2N1Nc1ccccc1", "note": "(stereo not given)", "composite z-score": 0.189}, {"smiles": "O=C1OCCC=C[C@H]2OC34C=CCN(c5ccc6ccccc6c5)C(=O)[C@H]3N(CCO)C(=O)[C@@H]4C12", "note": "(stereo not given in full)", "composite z-score": -0.453}, {"smiles": "COCCCNC(=O)[C@@H]1c2ccccc2C(=O)N(Cc2ccc(OC(F)(F)F)cc2)[C@H]1c1ccc(CO)cc1", "composite z-score": -0.553}, {"smiles": "CCC(CC)C(O)C1C=CC2C(=O)N(c3ccccc3)C(=O)C2N1Nc1ccccc1F", "note": "(stereo not given)", "composite z-score": 0.53}, {"smiles": "C=C1C(=O)C=C2CN(C(=O)c3ccccc3)[C@@](Cc3ccc(OC)cc3)(C(=O)OC)[C@@H]12", "composite z-score": 2.04}, {"smiles": "O=C(NC1CC1)[C@@H]1c2ccccc2C(=O)N(Cc2cc(C(F)(F)F)cc(C(F)(F)F)c2)[C@H]1c1ccc(CO)cc1", "composite z-score": 0.431}, {"smiles": "COC(=O)c1cccc([C@H]2OC(=CC(=O)OC(C)C)C[C@@H](c3cccc(C(=O)OC)c3)O2)c1", "composite z-score": -0.109}, {"smiles": "COc1cc(C(O)C2C=CC3C(=O)N(c4ccccc4)C(=O)C3N2Nc2ccccc2F)cc(OC)c1OC", "note": "(stereo not given)", "composite z-score": 1.11}, {"smiles": "COCCOC(=O)N1C(=O)[C@@]2(c3cc(C#CCC(C(=O)OC)C(=O)OC)ccc31)[C@H](c1ccc(O)cc1)N1[C@H](c3ccccc3)[C@H](c3ccccc3)OC(=O)[C@H]1[C@@H]2C(=O)Nc1nc2ccccc2s1", "composite z-score": 0.112}, {"smiles": "COc1ccc([Si](C)(C)[C@@H]2[C@@H](CC(=O)N(CCO)Cc3ccccc3)O[C@]3(C(=O)N(Cc4ccc(N5C(=O)c6cccc7cccc5c67)cc4)c4ccccc43)[C@H]2C)cc1", "composite z-score": 0.189}, {"smiles": "C[C@@H]1ON(c2ccc(I)cc2)[C@H](c2cccc(NC(=O)OCC3c4ccccc4-c4ccccc43)c2)[C@H]1C(=O)N1C(=O)OC[C@H]1Cc1ccccc1", "composite z-score": -0.285}, {"smiles": "COCCOC(=O)N1C(=O)[C@@]2(c3cc(C#CCC(C(=O)OC)C(=O)OC)ccc31)[C@H](C(=O)Nc1nc3ccccc3s1)[C@H]1C(=O)O[C@H](c3ccccc3)[C@H](c3ccccc3)N1[C@@H]2c1ccc(O)cc1", "composite z-score": 0.459}, {"smiles": "COc1ccc(C(O)C2C=CC3C(=O)N(c4ccccc4)C(=O)C3N2Nc2ccc([N+](=O)[O-])cc2)c2ccccc12", "note": "(stereo not given)", "composite z-score": 1.61}, {"smiles": "COc1ccc(C(=O)Nc2ccc3c(c2)[C@@]2(O[C@H](CCO)[C@@H]([Si](C)(C)c4ccc(OC)cc4)[C@@H]2C)C(=O)N3Cc2ccccc2)cc1", "composite z-score": 0.56}, {"smiles": "[N-]=[N+]=Nc1ccccc1[C@@H]1OC(c2ccc(OCCCO)cc2)=N[C@]1(CCS(=O)(=O)c1ccccc1)C(=O)NCC(O)CO", "note": "(stereo not given in full)", "composite z-score": 0.437}, {"smiles": "COC(=O)[C@@]1(Cc2ccccc2)[C@H]2c3cc(C(=O)N(C)C)n(Cc4ccc(S(C)(=O)=O)cc4)c3C[C@H]2CN1C(=O)c1ccccc1", "composite z-score": 0.35}]}]}
